HT1080 IDH1KD tx: HT-1080 IDH1 knockdown cell toxicity (counter line) | HT-1080 IDH1 knockdown viability, ATP luminescence, 48 h | Potency, µM (top dose mostly 46.1 µM), for the others: top-dose activity, negative = toxicity, most hits filed as cytotoxic | 360,000 compounds, 2% hits;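 also: 0% = DMSO wells and -100% = cell-free medium wells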
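IDH1KD HT-1080 cells, 750/well, RPMI + 5% FBS; compound pinned after 2 h settling; 48 h, 37 °C; CellTiter-Glo luminescence; % activity normalised to DMSO and no-cell wells; curves fitted, classed by r2 and efficacy.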
HepG2 tox: kills HepG2 cells in TGF-b inhibitor counter-screen | HepG2 CAGA-GFP viability, ATP luminescence, 18 h | 410,000 compounds, 0.76% hits | Potency, µM (titrated, usually from 46.1 µM), for the others: at the highest dose activity change, negative = cytotoxicity, hits mostly cytotoxic | AID 588856
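HepG2 CAGA-GFP cells (1000/well, DMEM with 1% FBS) received compound, then TGF-beta at 500 pg/mL final, and were incubated 18 hours at 37 degrees C. Viability was read by CellTiter-Glo luminescence. Media-only wells were set as complete cell-killing and DMSO as no toxicity.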
TGFb SMAD3 inh: TGF-b pathway inhibition | HepG2 CAGA-GFP TGF-b/SMAD3 reporter, GFP fluorescence, 18 h; TGF-beta stimulated, 500 pg/mL final | Potency, µM (doses to about 46.1 µM), inactives show top-dose activity, negative = inhibition, hits mostly inhibitors | 410,000 compounds, 1.2% hits | AID 588855; also: % is scaled to controls: 0 for no effect and ±100 for the full control effect; nearly all actives have a fitted effect of over 65% in size
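Per well, imaged GFP fluorescence of HEPG2 CAGA-GFP cells gives the signal; cells get compound, then TGF-beta (500 pg/mL final), 18 h at 37 degrees C; %Activity versus -TGF-beta and +DMSO controls.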
S2 tox: reduces viability in counter-screen for ATXN expression inhibitors. Potency, µM (top dose mostly 56.7 µM), most hits filed as cytotoxic. 400,000 compounds, 0.49% hits. S2 cells (HEK-293 line with an ATXN2-luciferase reporter) viability, CellTiter-Fluor protease fluorescence, 24 h; also: nearly all actives have a fitted effect of over 40% in size
HT1080-NT tox: kills 2HG-producing HT-1080-NT fibrosarcoma cells; Potency, µM (series often up to 46.1 µM), for the others: top-dose activity, negative = less viability, usual class: cytotoxic; AID 686970; HT-1080-NT fibrosarcoma viability, CellTiter-Glo ATP luminescence, 48 h; 360,000 compounds, 1.6% hits;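 also: NT is the 2HG producing partner of a matched IDH1 knockdown line; 0% = DMSO-treated cells and -100% = media-only wells without cells; nearly all actives have a fitted effect of over 55% in size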
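Compounds were tested in concentration-response format on HT-1080-NT cells for 48 hours at 37 degrees C. Cell viability came from CellTiter-Glo luminescence; curves were classified by r2, response magnitude and activity.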
ATXN2 expr inh: inhibitors of ATXN2 expression. Potency, µM (highest dose often 57 µM), for the others: at the highest dose activity change, negative = inhibition, usual class: inhibitors. HEK-293 ATXN2-luciferase reporter, luminescence, 24 h. 360,000 compounds, 0.72% hits; also: % is scaled to controls: 0 for no effect and ±100 for the full control effect; nearly all actives have a fitted effect of over 55% in size
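qHTS (up to 57 uM final) was run with 24 h compound exposure of reporter cells at 37 °C. Each well was multiplexed: SteadyGlo luminescence measured ATXN2-luciferase expression after a fluorogenic Gly-Phe-AFC viability readout (25 uM final).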
Numbers without * were called inactive; i = inactive; ? = inconclusive; · = not tested or not shown. Hits are enriched below; roughly 3.8% of the tested compounds scored in any of these assays. Calls follow the shape of the dose curve; as a rule, active = well fitted curve in the direction sought with a large enough effect; inconclusive = small, poorly fitted or top-dose-only effect, or another doubt; inactive = no such curve, though single readings can be large; an effect the other way counts as inactive or inconclusive. Potency is read from the fitted curve at half-maximal effect.

SMILES	HT1080 IDH1KD tx	HepG2 tox	TGFb SMAD3 inh	S2 tox	HT1080-NT tox	ATXN2 expr inh
CC(C=CC(=O)NO)=C[C@@H](C)C(=O)c1ccc(N(C)C)cc1	·	·	·	·	·	167.1%
C=CCOC(=O)C1=C(C)NC(SC)=C(C#N)C1c1cccs1 (stereo not drawn)	18.4µM*	-19.1%	1.9%	i	9.2µM*	?
OC(c1ccc(F)c(F)c1)c1nc(-c2ccc(F)c(Cl)c2)cs1 (stereo not drawn)	?	-44.7%	?	i	-25.1%	-12.7%
O=C1/C(=C/c2cccs2)COc2ccccc21	-5.5%	-35.1%	?	i	-1.0%	6.5%
CCCC[n+]1c(/C=C/c2c(OC)cc(OC)cc2OC)ccc2ccccc21	·	-49.0%	60.5%	·	·	·
CC(=O)N(c1ccc(Cl)cc1)C1SC(=O)N(c2ccccc2)C1=O (stereo not drawn)	18.5%	·	·	·	15.9%	·
CCCC1=Nc2cc(C(=O)NCCCOCC)ccc2Sc2ccccc21	0.731µM*	-19.1%	?	?	1.64µM*	-11.6%
Cc1ccc2c(c1)[C@H]1[C@H](CO2)[C@H](c2ccccc2)[C@]2(C)C(=O)Nc3cc(F)ccc3C(=O)N12	8.2µM*	-14.0%	-28.2%	?	?	-34.6%
COc1cccc(NC(=O)c2cnn(-c3ccccc3)c2-n2cccc2)c1	·	-17.6%	?	·	·	·
O=C(c1cnc2ccc3ccccc3c2c1)c1cc(F)ccc1O	8.2µM*	-31.0%	?	i	16.4µM*	8.6%
Cc1cc(Cl)ccc1OCC(=O)Nc1c(Cl)ccc2nsnc12	·	-5.6%	-3.3%	i	·	-14.4%
CO[C@H]1[C@H](NC(=O)c2ccco2)c2ccccc2C12CCN(Cc1cccn1-c1ccccn1)CC2	·	·	·	i	·	·
C[C@@H]1CCCCO[C@@H](CN(C)Cc2ccc(C(F)(F)F)cc2)[C@@H](C)CN([C@H](C)CO)C(=O)c2cc(N(C)C)ccc2O1	-28.5%	-24.5%	?	22.4µM*	-27.7%	?
COC(=O)c1ccc(NC(=O)CN(Cc2ccccc2)S(=O)(=O)c2ccc(C)cc2)cc1	·	-30.7%	-25.1%	?	·	-31.0%
CC(C)(C)c1ccc(Oc2ccc(N)cn2)cc1	-22.6%	3.8%	?	i	-0.7%	9.47µM*
CCNC(=O)CC1C(=O)N(c2ccc(C)cc2)C(=O)N1Cc1ccc(C)cc1 (stereo not drawn)	·	-14.8%	-17.0%	i	·	-2.2%
CCOC(=O)C1CCN(C(=O)c2ccc3c(=O)n4nc(Nc5cc(C)ccc5C)sc4nc3c2)CC1	-19.1%	-25.6%	12.6µM*	i	-20.7%	-30.3%
Cc1ccc(Cl)c2sc(NC(=O)C3CC3)nc12	12.2%	11.2µM*	?	i	16.4%	6.1%
COc1ccc(OC)c(NC(=O)c2nc(S(=O)(=O)Cc3ccccc3F)ncc2Cl)c1	·	3.16µM*	?	·	·	·
Cc1nc(NC(=S)NC(=O)c2ccccc2)sc1C	5.2%	-14.7%	-29.8%	i	-1.7%	25.2%
O=C(c1cn(-c2ccccc2)nc1-c1cccs1)N1CCN(c2ccccc2)CC1	7.08µM*	5.0%	-0.8%	i	?	13.2%
CCOC(=O)CCC(NC(=O)c1ccc(Nc2nc3ccccc3nc2C(=O)OCC)cc1)C(=O)OCC (stereo not drawn)	9.0%	15.0%	-3.2%	29.9µM*	8.2%	26.7µM*
O=C(CCl)N(O)c1ccc(C=Cc2ccccc2)cc1	-20.7%	-70.6%	?	6.7µM*	-3.2%	?
Cn1cc(C(=O)NCc2ccc(Cl)cc2)c(=O)c2cc(S(=O)(=O)N3CCCCCC3)ccc21	·	2.9%	-1.5%	i	·	6.9%
COc1ccc(C)cc1-n1nnc(-c2nc(-c3ccccc3Cl)no2)c1N	·	1.7%	0.2%	i	·	3.3%
SMILES	HT1080 IDH1KD tx	HepG2 tox	TGFb SMAD3 inh	S2 tox	HT1080-NT tox	ATXN2 expr inh
O=C(N/N=C/C(Br)=C/c1ccccc1)c1n[nH]c2c1CCC2	7.94µM*	-20.0%	-10.2%	i	?	-4.9%
C[C@H](CO)N1C[C@H](C)[C@@H](CN(C)Cc2ccc(Cl)c(Cl)c2)Oc2c(NC(=O)CCC(F)(F)F)cccc2C1=O	-14.4%	-92.4%	12.6µM*	?	-23.6%	?
CC(NC(=O)C1CCOCC1)c1nnc2n1CCN(Cc1ccc3cccnc3c1)CC2 (stereo not drawn)	·	·	·	i	·	·
COc1cc2cnc(-c3ccccc3)c(-c3ccc(C(F)(F)F)cc3)c2cc1OC	6.7%	-34.7%	11.2µM*	?	0.8%	?
CC1CCN(C(=O)CSc2c3c(nc4cc(Cl)ccc24)CCCC3)CC1	·	11.2µM*	?	?	·	?
CN(C)c1ccc(/C=C/c2cccc[n+]2[O-])cc1	8.0%	13.5%	13.7%	·	18.5%	-19.2%
Cc1cncn1CCc1nc2c3ccccc3nc(SCC(=O)Nc3cccc(Cl)c3)n2n1	-16.7%	-33.8%	?	15.8µM*	-17.0%	25.1µM*
CN(C(=O)c1cnn(-c2ncc3c(n2)-c2ccccc2CCC3)c1C1CC1)C1CCOC1 (stereo not drawn)	·	·	·	i	·	·
C=C1C=C(C(F)(F)F)n2ncc(C(=O)NCc3ccc(F)cc3)c2N1	·	-0.3%	0.6%	·	·	·
Cc1ccc(C)c(N2CCN(C(=O)c3cc4c(=O)n(Cc5ccccc5)ccc4nc3C)CC2)c1	·	-33.5%	10µM*	?	·	?
COc1ccc2c(c1)OC(C)CN(CCNC(=O)c1cc3cc(F)ccc3[nH]1)C2 (stereo not drawn)	·	·	·	i	·	·
Cc1cccc(OCC(O)Cn2c(=N)n(Cc3ccccc3)c3ccccc32)c1 (stereo not drawn)	-18.1%	-71.4%	?	i	-1.2%	·
Cc1ccc(CN2C(=O)SC(Nc3ccc(Cl)cc3)C2=O)cc1 (stereo not drawn)	·	-32.4%	-8.8%	?	·	?
COc1ccc(Cl)cc1C(=O)Nc1ccc(NC(C)=O)cc1	-1.5%	10.1%	?	i	0.1%	-2.8%
COCCCNC(=O)/C(C#N)=C/c1cccc(NC(=O)c2ccccc2Cl)c1	14.6µM*	-50.7%	?	i	?	0.4%
CNC(C)C(=O)NC(C(=O)N1CCCC1C(=O)NC1CCCc2ccccc21)C(C)C (stereo not drawn)	-6.0%	-0.6%	2.0%	i	0.9%	9.1%
CC(=O)c1c(C)oc2ccc(N(C(=O)Oc3ccccc3)S(=O)(=O)c3ccc(C(C)(C)C)cc3)cc12	·	-11.8%	-21.8%	i	·	-8.4%

Compound activity (PubChem)
